Test results taken from PubChem BioAssay (NCI).
About 83,000 compounds went through this panel and 20% of them were active in at least one assay; those are over-represented in the sample as a whole.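 A percent growth of 40 corresponds to 60% growth inhibition; 0 means no net growth; -100 means all cells died. Active threshold: below 10.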 Activity calls are given as the source filed them. *1 amine or outer side, *2 acyl side, *3 side chain or, on linkers, in order; H or OH if unused. Where a SMILES comes first, the peptide text is derived from it. [ ]: non-standard residue; d: D form. The star is where a group is joined. X5 = CCC(=O)CC1CC(C)CC(C(=O)[*:2])N1[*:1]; X4 = CCCCCCCCC(C)C(=O)*; Aib = CC(C)(N)C(=O)O; X6 = CC(CN(C)CCO)N*

Experiments:
Experiment in all cases: NCI-60 one-dose screen, 48 h (100 = growth as untreated, 0 = no growth, -100 = all killed)
Conditions in all cases: 10 µM unless noted
SK-MEL-2 melanoma = test system: SK-MEL-2 melanoma
EKVX NSCLC = test system: EKVX NSCLC
SN12C renal = test system: SN12C renal
UO-31 renal = test system: UO-31 renal
TK-10 renal = test system: TK-10 renal
ACHN renal = test system: ACHN renal
A498 renal = test system: A498 renal
CCRF-CEM leukemia = test system: CCRF-CEM leukemia
MOLT-4 leukemia = test system: MOLT-4 leukemia
SR leukemia = test system: SR leukemia
RPMI-8226 leukemia = test system: RPMI-8226 leukemia
OVCAR-8 ovarian = test system: OVCAR-8 ovarian
OVCAR-5 ovarian = test system: OVCAR-5 ovarian
OVCAR-4 ovarian = test system: OVCAR-4 ovarian
SK-OV-3 ovarian = test system: SK-OV-3 ovarian
IGROV1 ovarian = test system: IGROV1 ovarian
OVCAR-3 ovarian = test system: OVCAR-3 ovarian
NCI/ADR-RES ovarian = test system: NCI/ADR-RES ovarian
CAKI-1 renal = test system: CAKI-1 renal
HS 578T breast = test system: HS 578T breast

Measured: growth

N#CC(=C1SCS1)[N+](=O)[O-]
inactive: SK-MEL-2 melanoma 19.2% | EKVX NSCLC 63.7% | SN12C renal 28% | UO-31 renal 32.3% | ACHN renal 24.5% | A498 renal 59.3% | RPMI-8226 leukemia 32% | OVCAR-8 ovarian 18.9% | OVCAR-5 ovarian 47% | OVCAR-4 ovarian 42.6% | SK-OV-3 ovarian 55% | IGROV1 ovarian 24.5% | NCI/ADR-RES ovarian 20.2%
active: TK-10 renal 3.93% | CCRF-CEM leukemia 2.01% | MOLT-4 leukemia 3.81% | SR leukemia 7.48% | OVCAR-3 ovarian 8.46%

CC(=O)N1CC(=O)NC1=S
inactive: SK-MEL-2 melanoma 105% | EKVX NSCLC 94% | SN12C renal 100% | UO-31 renal 86.1% | TK-10 renal 102% | ACHN renal 103% | CAKI-1 renal 93% | CCRF-CEM leukemia 105% | MOLT-4 leukemia 104% | SR leukemia 91.8% | RPMI-8226 leukemia 101% | OVCAR-8 ovarian 103% | OVCAR-5 ovarian 97.1% | OVCAR-4 ovarian 96.5% | IGROV1 ovarian 105% | OVCAR-3 ovarian 110% | HS 578T breast 102% | NCI/ADR-RES ovarian 104%

O=C1/C(=C\c2ccc([N+](=O)[O-])cc2)CS(=O)(=O)C/C1=C/c1ccc([N+](=O)[O-])cc1
active: SK-MEL-2 melanoma -35.9% | EKVX NSCLC -63.4% | SN12C renal -41.1% | UO-31 renal -95.4% | TK-10 renal -99% | ACHN renal -98.8% | CAKI-1 renal -92.3% | CCRF-CEM leukemia -31.6% | MOLT-4 leukemia -34.7% | SR leukemia 0.134% | RPMI-8226 leukemia -19.4% | OVCAR-5 ovarian -99% | OVCAR-4 ovarian -90.2% | SK-OV-3 ovarian -43.3% | IGROV1 ovarian -82.4% | OVCAR-3 ovarian -90.1% | NCI/ADR-RES ovarian -80.4%

COC(=O)c1cc([N+](=O)[O-])cc([N+](=O)[O-])c1Cl
inactive: SK-MEL-2 melanoma 87.4% | EKVX NSCLC 98.1% | SN12C renal 99.8% | UO-31 renal 79.1% | ACHN renal 15.6% | CCRF-CEM leukemia 29.8% | MOLT-4 leukemia 26.6% | SR leukemia 30.9% | RPMI-8226 leukemia 87.1% | OVCAR-8 ovarian 76.1% | OVCAR-5 ovarian 97.9% | OVCAR-4 ovarian 61% | SK-OV-3 ovarian 102% | IGROV1 ovarian 95.7% | NCI/ADR-RES ovarian 99.1%
active: TK-10 renal -41.3% | OVCAR-3 ovarian -44.7%

O=[N+]([O-])c1ccc([I+]c2ccccc2)cc1
inactive: UO-31 renal 46.9% | ACHN renal 64.2% | CAKI-1 renal 23.1% | A498 renal 39.6% | MOLT-4 leukemia 22.9% | SR leukemia 17.7% | RPMI-8226 leukemia 41.6% | SK-OV-3 ovarian 50.2% | IGROV1 ovarian 43.4% | NCI/ADR-RES ovarian 28.9%
active: SK-MEL-2 melanoma -17.9% | EKVX NSCLC -62.4% | SN12C renal -56.2% | TK-10 renal 3.24% | OVCAR-8 ovarian -27.6% | OVCAR-5 ovarian -85.8% | OVCAR-4 ovarian -91% | OVCAR-3 ovarian -15.3% | HS 578T breast 1.04%

COC(=O)c1nc(=S)[nH]c(C(=O)OC)c1C(=O)c1ccc(Cl)c(Cl)c1
inactive: SK-MEL-2 melanoma 107% | EKVX NSCLC 100% | SN12C renal 102% | UO-31 renal 87% | TK-10 renal 106% | ACHN renal 114% | CAKI-1 renal 94.6% | A498 renal 130% | MOLT-4 leukemia 130% | SR leukemia 115% | RPMI-8226 leukemia 105% | OVCAR-8 ovarian 111% | OVCAR-5 ovarian 118% | OVCAR-4 ovarian 104% | SK-OV-3 ovarian 107% | IGROV1 ovarian 112% | OVCAR-3 ovarian 122% | HS 578T breast 102% | NCI/ADR-RES ovarian 110%

CCCCCCCCC(C)C(=O)N1CCCC1C(=O)N1C(CC(=O)CC)CC(C)CC1C(=O)NC(C)C(=O)NC(C)(C)C(=O)NC(C)(C)C(=O)NC(C(=O)NC(C)C(=O)NC(C)(C)C(=O)NC(C)(C)C(=O)NC(C)CN(C)CCO)C(C)CC (configuration not stated) (X4-P[X5]A[Aib][Aib]IA[Aib][Aib]-X6; configuration not given here)
active: SK-MEL-2 melanoma -34% | EKVX NSCLC -25.3% | SN12C renal -78.5% | UO-31 renal -48.1% | TK-10 renal -50.5% | ACHN renal -54.5% | CAKI-1 renal 7.86% | CCRF-CEM leukemia -33.3% | MOLT-4 leukemia -40.9% | SR leukemia -44.2% | RPMI-8226 leukemia -42.5% | OVCAR-5 ovarian -82.2% | OVCAR-4 ovarian -12.9% | SK-OV-3 ovarian -23.8% | IGROV1 ovarian -60.3% | OVCAR-3 ovarian -54.6% | NCI/ADR-RES ovarian -36.9%

CCc1cccc(CC)c1N1C(=O)C=CC1=O
active: MOLT-4 leukemia -10%
inactive: SK-MEL-2 melanoma 107% | EKVX NSCLC 113% | SN12C renal 129% | UO-31 renal 90.3% | TK-10 renal 104% | ACHN renal 102% | A498 renal 100% | CCRF-CEM leukemia 17% | OVCAR-8 ovarian 112% | OVCAR-5 ovarian 116% | OVCAR-4 ovarian 111% | SK-OV-3 ovarian 121% | OVCAR-3 ovarian 97% | HS 578T breast 108% | NCI/ADR-RES ovarian 118%

C[C@@]1(CO)[C@H](O)CC[C@@]2(C)[C@H]1CC[C@H]1C[C@@H]3C[C@@]12CC[C@@]3(O)COC(=O)CN
inactive: SK-MEL-2 melanoma 102% | EKVX NSCLC 74.2% | SN12C renal 61.6% | UO-31 renal 22.7% | TK-10 renal 85.3% | ACHN renal 14.6% | CAKI-1 renal 17% | CCRF-CEM leukemia 32.8% | MOLT-4 leukemia 28.2% | SR leukemia 18.9% | RPMI-8226 leukemia 43% | OVCAR-5 ovarian 24.7% | OVCAR-4 ovarian 87.9% | SK-OV-3 ovarian 74.8% | IGROV1 ovarian 33.5% | OVCAR-3 ovarian 70.9% | NCI/ADR-RES ovarian 11.1%

NC(=Nc1nc(-c2ccccn2)cc2ccccc12)c1ccccn1
active: UO-31 renal 2.9% | ACHN renal 8.11% | CAKI-1 renal 2.97% | CCRF-CEM leukemia 0.348% | MOLT-4 leukemia -3.87% | SR leukemia 6.67% | RPMI-8226 leukemia -11.3% | OVCAR-5 ovarian -15.7% | NCI/ADR-RES ovarian -31.2%
inactive: SK-MEL-2 melanoma 66.5% | EKVX NSCLC 16.5% | SN12C renal 26.2% | TK-10 renal 31.5% | OVCAR-4 ovarian 27.1% | SK-OV-3 ovarian 19.7% | OVCAR-3 ovarian 29.3%

CCOc1ccc(C(C[N+](=O)[O-])Sc2ccccc2N)cc1 (configuration not stated)
active: UO-31 renal -62.9% | MOLT-4 leukemia 4.52% | SR leukemia 4.9% | RPMI-8226 leukemia 6.92% | IGROV1 ovarian -34.9%
inactive: SK-MEL-2 melanoma 98.7% | EKVX NSCLC 66.9% | SN12C renal 65% | ACHN renal 55.4% | CAKI-1 renal 64.6% | A498 renal 109% | CCRF-CEM leukemia 30.3% | OVCAR-8 ovarian 53.5% | OVCAR-5 ovarian 81.9% | OVCAR-4 ovarian 83.1% | SK-OV-3 ovarian 72.6% | OVCAR-3 ovarian 32.2% | HS 578T breast 43.6% | NCI/ADR-RES ovarian 72.6%

CN(C)c1ccc(C(=C2C=CC(=[N+](C)C)C=C2)c2ccc(N(C)C)cc2)cc1
active: SK-MEL-2 melanoma -57.8% | EKVX NSCLC -44% | SN12C renal -67% | UO-31 renal -97.9% | ACHN renal -95.9% | CAKI-1 renal -27.5% | A498 renal -91% | CCRF-CEM leukemia -16.6% | MOLT-4 leukemia -11.4% | SR leukemia -14.3% | RPMI-8226 leukemia -51.8% | OVCAR-8 ovarian -44.8% | OVCAR-5 ovarian -34.4% | OVCAR-4 ovarian -18.5% | SK-OV-3 ovarian -90.9% | OVCAR-3 ovarian -91.1% | HS 578T breast 1.62% | NCI/ADR-RES ovarian -18.8%

CCOc1cc(F)c([N+](=O)[O-])cc1[N+](=O)[O-]
inactive: SK-MEL-2 melanoma 50.4% | EKVX NSCLC 101% | SN12C renal 90.5% | UO-31 renal 45.4% | ACHN renal 12.7% | CAKI-1 renal 18.8% | A498 renal 101% | RPMI-8226 leukemia 24.2% | OVCAR-8 ovarian 19.6% | OVCAR-5 ovarian 77.9% | OVCAR-4 ovarian 46.9% | SK-OV-3 ovarian 99.3% | IGROV1 ovarian 91.9% | OVCAR-3 ovarian 46.7% | HS 578T breast 90.6% | NCI/ADR-RES ovarian 11.8%
active: CCRF-CEM leukemia 9.98% | MOLT-4 leukemia 9.18%

COC1=CC(=O)c2c(O)c3c(c(O)c2C1=O)CC(C)(O)OC3 (configuration not stated)
inactive: EKVX NSCLC 23.2% | SN12C renal 34.7% | UO-31 renal 33.8% | ACHN renal 27.6% | CAKI-1 renal 34.4% | A498 renal 68.3% | CCRF-CEM leukemia 19.5% | MOLT-4 leukemia 14.5% | SR leukemia 14.3% | RPMI-8226 leukemia 34.7% | OVCAR-5 ovarian 35.4% | SK-OV-3 ovarian 86.9% | HS 578T breast 67.2%
active: SK-MEL-2 melanoma -6.4% | OVCAR-4 ovarian -12.8% | NCI/ADR-RES ovarian -4.8%

Cc1ccc2c(c1)sc(-c1ccc(N(C)C)cc1)[n+]2C
active: SK-MEL-2 melanoma 0.0539% | EKVX NSCLC 6.29% | SN12C renal 3.59% | A498 renal -6.25% | MOLT-4 leukemia -42.4% | RPMI-8226 leukemia -56.7% | SK-OV-3 ovarian -14.2% | IGROV1 ovarian 8.14% | OVCAR-3 ovarian -14.8%
inactive: UO-31 renal 65.1% | ACHN renal 63.6% | CAKI-1 renal 72.3% | CCRF-CEM leukemia 10.7% | OVCAR-8 ovarian 16.3% | OVCAR-5 ovarian 14.4% | OVCAR-4 ovarian 20.3% | HS 578T breast 20.3% | NCI/ADR-RES ovarian 81.3%

O=C(c1ccc(O)c(Br)c1)c1ccc(O)c(Br)c1
inactive: SK-MEL-2 melanoma 105% | EKVX NSCLC 112% | SN12C renal 94.4% | UO-31 renal 98.5% | ACHN renal 102% | CAKI-1 renal 119% | A498 renal 93.9% | CCRF-CEM leukemia 109% | RPMI-8226 leukemia 99.5% | OVCAR-8 ovarian 106% | OVCAR-5 ovarian 110% | OVCAR-4 ovarian 103% | SK-OV-3 ovarian 116% | HS 578T breast 113% | NCI/ADR-RES ovarian 105%

CC(C)c1ccc(C(=O)OC2CCCC2)cc1
inactive: SK-MEL-2 melanoma 105% | EKVX NSCLC 92.6% | SN12C renal 97.5% | UO-31 renal 99.6% | ACHN renal 99.5% | CAKI-1 renal 98.8% | A498 renal 117% | CCRF-CEM leukemia 89.8% | MOLT-4 leukemia 110% | SR leukemia 105% | RPMI-8226 leukemia 98.3% | OVCAR-8 ovarian 113% | OVCAR-5 ovarian 101% | OVCAR-4 ovarian 106% | SK-OV-3 ovarian 107% | IGROV1 ovarian 103% | OVCAR-3 ovarian 99.3% | HS 578T breast 101% | NCI/ADR-RES ovarian 99.9%
